# Source: PubChem BioAssay (Johns Hopkins Ion Channel Center)
# TMEM16A inh = mouse TMEM16A channel inhibition, primary screen; 1.2% of 310,000 active; HEK293 TMEM16A/YFP iodide influx fluorescence, ionomycin; normalized B-score (activity score, 25-100; higher = stronger inhibition) at 10 µM; Q8BHY3;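 active = ratio plate-corrected score three or more library SD toward inhibition, starting fluorescence score within five deviations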;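 also: score derived from kinetic fluorescence span divided by baseline fluorescence per well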
# Target sequence (Q8BHY3 whole entry, looked up): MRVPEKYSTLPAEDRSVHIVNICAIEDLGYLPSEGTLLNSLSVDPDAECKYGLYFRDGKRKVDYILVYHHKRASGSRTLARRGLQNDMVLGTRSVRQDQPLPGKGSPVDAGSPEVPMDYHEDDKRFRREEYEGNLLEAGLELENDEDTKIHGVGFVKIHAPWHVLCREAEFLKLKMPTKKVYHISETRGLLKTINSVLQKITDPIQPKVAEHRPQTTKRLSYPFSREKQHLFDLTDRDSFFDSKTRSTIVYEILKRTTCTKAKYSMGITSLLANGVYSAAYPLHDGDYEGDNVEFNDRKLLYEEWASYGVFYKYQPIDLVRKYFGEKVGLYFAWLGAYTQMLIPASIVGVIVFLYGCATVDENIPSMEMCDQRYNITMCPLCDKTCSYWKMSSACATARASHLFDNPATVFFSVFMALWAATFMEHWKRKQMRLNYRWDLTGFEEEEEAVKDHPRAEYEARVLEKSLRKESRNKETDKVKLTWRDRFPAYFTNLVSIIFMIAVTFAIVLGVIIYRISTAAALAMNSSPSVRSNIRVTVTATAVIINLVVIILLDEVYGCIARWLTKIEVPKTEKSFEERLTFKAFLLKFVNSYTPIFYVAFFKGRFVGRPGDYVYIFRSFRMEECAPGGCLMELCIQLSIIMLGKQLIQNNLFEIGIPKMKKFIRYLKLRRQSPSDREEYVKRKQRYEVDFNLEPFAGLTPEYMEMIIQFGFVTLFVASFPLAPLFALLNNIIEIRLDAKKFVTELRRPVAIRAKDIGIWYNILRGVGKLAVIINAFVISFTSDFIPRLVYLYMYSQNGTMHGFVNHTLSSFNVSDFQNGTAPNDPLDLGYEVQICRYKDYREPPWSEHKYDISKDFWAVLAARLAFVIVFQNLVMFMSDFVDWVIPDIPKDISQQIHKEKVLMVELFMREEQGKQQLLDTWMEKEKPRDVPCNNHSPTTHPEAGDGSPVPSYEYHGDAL
# KCNK9 inh = inhibitors of human KCNK9 two-pore domain potassium channel. Q9NPC2. HEK293 KCNK9, FluxOR thallium flux fluorescence; stronger effect = lower value. B-score at 10 µM. 1.2% of 310,000 active. AID 488922;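 active = ratio B-score over 3 SD below the library mean, with starting fluorescence within 5 SD of its mean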;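 also: negative B-score means less thallium flux so channel inhibition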
# KCNK3 inh = human KCNK3 channel inhibition, primary screen; O14649; CHO-KCNK3 thallium flux, FluxOR fluorescence; stronger effect = lower value; B-score at 10 µM; 0.84% of 340,000 active;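 active = B-score under library mean minus 4 SD, starting fluorescence ratio at most library mean plus 5 SD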;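 also: more negative B-score means stronger inhibition of thallium flux through KCNK3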
# Kir21 block = blocks the mouse Kir2.1 inward-rectifier potassium channel | B-score at 10 µM | HEK293-Kir2.1, FluxOR thallium flux fluorescence; stronger effect = lower value | P35561 | 0.85% of 310,000 active;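 active = fluorescence ratio B-score at or below minus 3 SD of library scores, with starting-brightness B-score within 2 SD, cut at about -4.2 in these data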;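 also: channel flux triggered by added potassium and thallium sulfate stimulus; B-score of peak minus minimum fluorescence over baseline after thallium stimulus; more negative B-score means stronger Kir2.1 block with less thallium influx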
# TMEM16A act = mouse TMEM16A channel activation, primary screen. Q8BHY3. B-score at 10 µM. AID 623877. HEK293 TMEM16A/YFP-H148Q/I152L, iodide quench fluorescence; stronger effect = lower value. 0.3% of 340,000 active;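 active = fluorescence-ratio B-score plate-corrected deviation score at least 3 library SD below zero, with starting fluorescence score within 5 deviations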;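 also: channel opened by trigger with iodide after compound preincubation; score built on the fluorescence ratio of max minus min over baseline; more negative score means more quench and so TMEM16A activation or potentiation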
# TMEM16A reconf = re-confirmation of mouse TMEM16A chloride channel inhibitors; shares compounds with TMEM16A inh; HEK293 TMEM16A/YFP-H148Q, iodide quench fluorescence; ionomycin added to raise cell calcium; inhibition, % at 10 µM; 39% of 2,300 active; AID 652189;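 active = mean duplicate percent inhibition, scaled so buffer wells are 0 and the reference blocker 100, over three buffer SD above buffer mean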
# TMEM16A Ca cntr = counter-screen for TMEM16A inhibitors: effect on calcium mobilization. calcium response (% of ionomycin), % at 10 µM. shares compounds with TMEM16A inh. TMEM16A/YFP HEK293, Fluo4 calcium mobilization. AID 652231. 2% of 2,300 active;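 active = duplicate-averaged calcium signal over 20% of the ionomycin maximum, relative to buffer baseline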;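 also: each well's signal is peak minus trough fluorescence divided by its pre-addition baseline; 0% = buffer wells and 100% = ionomycin wells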
# YFP-HEK293 quench = counter-screen for TMEM16A inhibitors: effect in parental YFP-HEK293 cells | shares compounds with TMEM16A inh | iodide YFP quench, ionomycin | YFP ratio F(max-min)/F0 at 10 µM | 2,300 tested, under 10 active;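 active = yellow fluorescent protein signal ratio exceeding the buffer control mean by over 5 SD of those controls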;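 also: ratio is mean of duplicate wells from kinetic YFP trace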
# ClC-1 inh = rat ClC-1 inhibition, TMEM16A specificity screen. shares compounds with TMEM16A inh. 2,300 tested, under 10 active. ratio percent, % at 10 µM. CHO ClC-1-YFP, iodide influx fluorescence quench; iodide control reads 0, buffer control 100;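 active = duplicate-mean ratio percent above the mean of iodide-only control wells, which defines zero, plus 5 of their SD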;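 also: higher percent means stronger block of ClC-1 iodide influx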
# Numbers without * were called inactive; i = inactive; x = no result shown. In the library only some 3.5% were active in any assay of this set; here they are far more common.
SMILES,TMEM16A inh,KCNK9 inh,KCNK3 inh,Kir21 block,TMEM16A act,TMEM16A reconf,TMEM16A Ca cntr,YFP-HEK293 quench,ClC-1 inh
Cc1cccc(-n2cnc3cc(C(=O)N4CCCCC4)ccc32)c1,25*,i,i,0.87,i,i,i,-1.09,-0.5
C=CCN1CCN(C(c2ccccc2)c2nnnn2CCC(C)C)CC1 (stereo not drawn),i,i,i,-0.28,i,x,x,x,x
CCN(C(=O)CSc1nnc(-c2ccc(OC)cc2)n1C(C)C)C1CCS(=O)(=O)C1 (stereo not drawn),x,x,i,x,i,x,x,x,x
CCOC(=O)C1=C(C(F)(F)F)Nc2ncnn2C1c1ccc(OC)cc1OC (stereo not drawn),i,i,i,-0.41,i,x,x,x,x
O=C(CN(C(=O)CCC(=O)Nc1nccs1)c1ccc(F)cc1)NCc1ccccc1,i,i,i,1.04,i,x,x,x,x
CC(=O)c1c(N2CCN(C)CC2)nc(=S)n(Cc2ccccc2)c1C,i,i,i,0.14,i,x,x,x,x
Cc1c(CCC(=O)N[C@@H](CC(C)C)C(=O)O)c(=O)oc2cc3oc4c(c3cc12)CCCC4,i,i,i,-0.02,i,x,x,x,x
COC(=O)NCC(c1ccco1)N1CCN(c2ccccc2)CC1 (stereo not drawn),i,i,i,-1.42,i,x,x,x,x
CC(=O)N1CCN(S(=O)(=O)c2cccc(C(=O)N(C)Cc3ccc(C)o3)c2)CC1,x,x,i,x,i,x,x,x,x
COc1ccc(OC)c(CNC(=O)CCc2cn(C)c3ccccc23)c1,i,i,i,1.4,i,x,x,x,x
CCOC(=O)N1CCN(C(=O)c2cc(COc3ccc4ncccc4c3)on2)CC1,25*,i,i,1.74,i,31.0%*,i,-0.958,-25.5
COCCNC(=O)c1onc(CSc2cc(C)cc(C)c2)c1C(=O)NCCOC,i,i,i,0.23,i,x,x,x,x
O=C(CSc1nnc(Nc2ccccc2)s1)Nc1ccc(S(=O)(=O)N2CCOCC2)cc1,25*,i,i,0.18,i,i,i,-1.01,-9.0
O=C1S/C(=C/c2ccc(N3CCOCC3)o2)C(=O)N1Cc1ccc(F)cc1,i,i,i,-1.81,i,x,x,x,x
CC(C)c1noc2ncc(C(=O)c3cc(Cl)cc(Cl)c3O)cc12,25*,i,i,-0.94,i,32.5%*,i,-0.882,-3.5
O=C(NC(C(=O)N/N=C/c1ccccn1)c1n[nH]c(=O)c2ccccc12)c1ccccc1 (stereo not drawn),i,i,i,1.38,i,x,x,x,x
Clc1ccc(-c2csc(-c3ccno3)n2)cc1,i,i,i,-0.3,i,x,x,x,x
Cn1c(N2CCN(S(=O)(=O)c3ccc(Cl)cc3)CC2)nc2ccccc21,i,i,i,-1.52,i,x,x,x,x
NC(=O)CN1CCN(C(=O)Nc2ccccc2)CC1,i,i,i,-1.3,i,x,x,x,x
CCCn1nnnc1NCc1ccc(C(C)C)cc1,i,i,i,1.3,i,x,x,x,x
CCOc1cc(/C=N\NC(=O)CN2CCOCC2)ccc1OCc1ccc(F)cc1,i,i,i,0.06,i,x,x,x,x
COc1ccc(CN(C)C(=O)c2cccc(C(=O)N(C)Cc3ccc(OC)cc3)c2)cc1,i,i,i,-0.05,i,x,x,x,x
CC1CC(c2ccccc2)n2nc(N3C(=O)c4ccccc4C3=O)nc2N1 (stereo not drawn),25*,i,i,-2.65,i,i,i,-1.16,-13.5
CC(C(=O)NC1CCCc2ccccc21)N1CCN(Cc2ccc3c(c2)OCO3)CC1 (stereo not drawn),25*,i,i,0.02,i,i,i,-0.948,-3.5
O=C(C1CCC(CNS(=O)(=O)c2cccc3nsnc23)CC1)N1CC=C(c2ccccc2)CC1 (stereo not drawn),i,i,i,0.4,i,x,x,x,x
SMILES,TMEM16A inh,KCNK9 inh,KCNK3 inh,Kir21 block,TMEM16A act,TMEM16A reconf,TMEM16A Ca cntr,YFP-HEK293 quench,ClC-1 inh
C=C(C)C1Cc2c(C)nn(-c3cccc4ccccc34)c2C1 (stereo not drawn),25*,i,i,0.15,i,46.0%*,i,-0.912,-9.0
COc1ccc(C(=O)CSc2[nH]c(=O)cc(C(F)(F)F)c2C#N)cc1,25*,i,i,1.36,i,21.5%*,i,-1.03,-13.5
O=C(NCc1ccc(OC(F)(F)F)cc1)C1CC2Cn3c(nc4ccccc43)C2N1c1ccccc1 (stereo not drawn),i,i,i,0.46,i,x,x,x,x
O=c1c(Br)c(N2CCCCC2)cnn1-c1ccccc1,i,i,i,0.08,i,x,x,x,x
Cn1c(SCC(=O)Nc2ccc3c(c2)n(C)c(=O)n3C)nnc1-c1ccncc1,i,i,i,-0.79,i,i,i,-1.18,-2.5
COc1ccccc1NC(=O)C(C)OC(=O)C1CCC(C(C)(C)C)CC1 (stereo not drawn),100*,-7.1*,i,-2.63,i,i,i,-0.926,-4.0
O=C(CCSCc1ccccc1Cl)NCc1ccco1,i,i,i,0.07,i,x,x,x,x
O=C(NNC(=O)C1CCCC1)c1cc([N+](=O)[O-])cc([N+](=O)[O-])c1,x,x,i,x,i,x,x,x,x
COCCNC(=O)c1c(NC(=O)c2nc(SC)ncc2Cl)sc2c1CCCC2,i,i,i,-0.32,i,23.5%*,i,-0.777,6.0
CC(C)(C)n1cnc2cc(NS(=O)(=O)c3ccc(Br)cc3)ccc21,25*,i,i,-0.41,i,i,i,-0.91,-10.5
O=C(N[C@@H](Cc1c[nH]c2ccccc12)C(=O)O)c1ccccc1Cl,25*,i,i,0.1,i,i,i,-1.16,5.0
CCc1sc(C(=O)Nc2ccc3c(c2)OCCO3)cc1Br,i,i,i,-0.03,i,x,x,x,x
CC(C)C(c1nnnn1Cc1ccccc1)N1CCc2ccccc2C1 (stereo not drawn),i,i,i,-0.56,i,x,x,x,x
Cc1cc(C)c(S(=O)(=O)Nc2ccc3c4c(cccc24)CC3)c(C)c1,100*,i,i,-0.22,i,i,i,-1.08,-9.5
COc1ccc(NC(=O)c2csc(Cc3ccc(Cl)cc3)n2)cc1,100*,i,i,-1.49,i,i,i,-0.909,-4.0
CC1CC(C)CN(CCCNC(=O)c2ccc3nc(N4CCCCC4)sc3c2)C1 (stereo not drawn),100*,i,i,-1.58,i,i,i,-1.11,-20.0
Fc1ccccc1OCCSc1nnnn1-c1ccccc1,i,i,i,-0.37,i,22.0%*,i,-0.868,2.0
